From PubChem BioAssay AID641 (Vanderbilt High Throughput Screening Facility, 2007)
About 3,400 (5.9%) of roughly 58,000 compounds were called active. The full list was thinned out, with actives kept by preference. Unmarked numbers belong to inactive results.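 The calls were made as follows: active = luminescence count or its row- and column-corrected plate score outside the 99.7% band of the plate's sample wells, on either side; inactive = the rest.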

The compounds below were run against D(1A) dopamine receptor (Homo sapiens) (UniProt P21728) (assay: D1 CRE-luciferase signal change, two-sided – cell-based, HEK293 D1, dopamine EC30, D1 allosteric modulator project, primary screen (AID 641)). Conditions: dopamine EC30 potentiation, at 10 µM, actives deviate in either direction.
D(1A) dopamine receptor (Homo sapiens), sequence (P21728 whole entry, looked up): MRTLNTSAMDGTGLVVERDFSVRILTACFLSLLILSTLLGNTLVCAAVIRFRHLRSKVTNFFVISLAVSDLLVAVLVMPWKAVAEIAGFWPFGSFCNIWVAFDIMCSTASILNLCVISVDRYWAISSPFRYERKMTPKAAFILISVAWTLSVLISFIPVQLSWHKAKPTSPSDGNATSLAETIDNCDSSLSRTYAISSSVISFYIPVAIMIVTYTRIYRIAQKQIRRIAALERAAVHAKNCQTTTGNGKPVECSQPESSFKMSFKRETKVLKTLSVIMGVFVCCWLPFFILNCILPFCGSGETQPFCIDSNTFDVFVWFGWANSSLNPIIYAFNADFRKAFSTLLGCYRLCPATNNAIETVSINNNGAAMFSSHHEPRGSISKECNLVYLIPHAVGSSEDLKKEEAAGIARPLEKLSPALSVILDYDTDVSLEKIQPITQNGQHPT

Row | SMILES | B-score
1 | CN(C)CCNC(CC(=O)Nc1ccc(Cl)c(Cl)c1)C(=O)O (stereo unspecified) | 0.834
2 | CCCn1c(C(O)c2ccc(OCC)cc2)nc2ccccc21 (stereo unspecified) | -0.886
3 | O=C(Nc1ccc2c(c1)OCCO2)C1CCCN(c2ncccn2)C1 (stereo unspecified) | -3.93 (active)
4 | CS(=O)(=O)N(CC(=O)N1CCOCC1)c1ccc2c3c(cccc13)CC2 | 1.66
5 | Cc1nc2cc(-c3ccc(F)cc3)nn2c(N2CCOCC2)c1C | 3.86
6 | COc1nc(OC)nc(N(C)CCO)n1 | 0.849
7 | O=C(CN1CCOCC1)Nc1c2c(nc3c1CCC3)CCC2 | 2.06
8 | c1nc(COc2nsnc2N2CCOCC2)cs1 | 1.59
9 | CC(=O)CCS(=O)(=O)c1ccc(C)c(C)c1 | 1.88
10 | COC(=O)c1ccc(NC(=O)c2ccco2)cc1 | -1.96
11 | Cc1ccc(OCc2nc(C#N)c(N3CCCC3)o2)cc1 | 2.17
12 | CCCN1Cc2cccc(C(=O)NCc3ccccc3)c2C1=O | 11.5 (active)
13 | CCOc1cccc(-c2nnc3sc(COc4ccc(OC)cc4)nn23)c1 | -0.0728
14 | CCCSc1nc2c(c(=O)n(C)c(=O)n2C)n1Cc1ccc(C)cc1 | 1.94
15 | N#Cc1c(N)sc2c1CCN(C(=O)OCc1ccccc1)C2 | 5.84 (active)
16 | CCn1cc(C(=O)N2CCN(Cc3ccc4c(c3)OCO4)CC2)c2cc(OC)c(OC)cc2c1=O | -1.2
17 | COc1ccccc1Oc1ccc(S(=O)(=O)Nc2cccnc2)cc1 | -1.35
18 | COCCCn1c(CCC(=O)O)ccc1-c1ccc(F)cc1 | 0.034
19 | COc1ccc(NC(=O)Nc2cccc3cccnc23)cc1 | -0.391
20 | Cc1ccc(N2C(=O)CC(NCc3ccc4c(c3)OCO4)C2=O)cc1Cl (stereo unspecified) | 0.36
21 | N#Cc1nc(COc2ccc(-c3ccccc3)cc2)oc1NCc1cccnc1 | -1.5
22 | Cc1ccc(S(=O)(=O)C(C#N)c2nc3ccccc3nc2N2CCCC2)cc1C (stereo unspecified) | 0.792
23 | Cc1cc(C(=O)N2CCN(c3ccccn3)CC2)c(C)o1 | -0.0773
24 | CCOC(=O)Cn1c(=O)oc2cc(S(=O)(=O)N(C)Cc3ccco3)ccc21 | 0.239

Row | SMILES | B-score
25 | CC(C)C(=O)Nc1c(C(=O)c2ccc(F)cc2)oc2ccccc12 | 1.66
26 | Cc1ccc(S(=O)(=O)NCc2nc3ccccc3c(=O)n2N)cc1 | -0.0901
27 | COc1cc2[nH]c(=O)n(CCC(=O)NC3CCN(Cc4ccccc4)CC3)c(=O)c2cc1OC | -0.633
28 | C=CCn1cnc2scc(-c3ccccc3)c2c1=O | 10.5 (active)
29 | Cc1cccc(-n2ncc3c(N4CCc5ccccc54)ncnc32)c1 | -0.748
30 | CC1CCN(c2nc3c(c(=O)[nH]c(=O)n3C)n2CCCc2ccccc2)CC1 | 3.73 (active)
31 | CCNC(=O)CCc1nc(-c2ccc(C(C)(C)C)cc2)no1 | -0.735
32 | O=C1c2oc3ccc(Br)cc3c(=O)c2C(c2cccc(F)c2)N1CCO (stereo unspecified) | -0.882
33 | O=C(c1cnn2ccccc12)N1CCc2ccccc21 | -0.641
34 | Cn1cc(S(=O)(=O)N2CCC(Cc3ccccc3)CC2)c(=O)n(C)c1=O | 0.229
35 | CCOCCc1c(O)nc(SCC(=O)NCc2ccco2)[nH]c1=O | 1.04
36 | O=S(=O)(c1cccs1)N1CCc2ccccc2C1 | 7.95 (active)
37 | COC(=O)[C@H](C(C)C)n1c(C)c(C(C)=O)c(C(C)=O)c1C | 4.12 (active)
38 | COc1ccc(C(=O)n2nc(-c3ccc(Cl)cc3)nc2N)cc1OC | 1.72
39 | CCOc1cc(CN2CCN(C(=O)CC(C)C)CC2)ccc1OC | 0.0601
40 | CN(C)Cc1c(O)ccc2occ(C(O)c3ccccc3)c12 (stereo unspecified) | 0
41 | COc1ccc(-n2nnc3c(=O)n(CC(=O)OCc4ccccc4)cnc32)cc1 | -0.218
42 | COc1cc(-c2nc(-c3ccncc3)no2)cc(OC)c1OC | 0.324
43 | CCCc1nc2ccccc2c(C(=O)OCc2nnc(-c3cc(OC)c(OC)c(OC)c3)o2)c1CC | 2.19
44 | COc1ccc(-c2n[nH]c(C)c2-c2ccc(OC)c(OC)c2)c(O)c1 | 2.72 (active)
45 | O=C(Nc1cccnc1)c1noc2c1CCCCC2 | -2.9 (active)
46 | CCOc1ccc(-c2nnn(CC(=O)N3CCN(c4ccc(OC)cc4)CC3)n2)cc1OCC | 3.84 (active)
47 | COC(=O)c1sc(NC(=O)c2csc3c2CCCC3)nc1C | 0.102
48 | COc1ccc(C(=O)NCCc2ccc(S(N)(=O)=O)cc2)cc1OC | -0.0032

Row | SMILES | B-score
49 | CC(=O)NC(C)c1nc2ccccc2n1Cc1ccccc1F (stereo unspecified) | 0.517
50 | CCOC(=O)C1CCCN(C(=O)c2sc3nc(C)nc(N4CCOCC4)c3c2C)C1 (stereo unspecified) | -3.4 (active)
51 | CC1C(c2ccccc2)=[N+]([O-])C2(CCCC2)N1O (stereo unspecified) | 0.0193
52 | CC(c1cccnc1)N(CCN(C)C)C(=O)Nc1ccc(Cl)c(Cl)c1 (stereo unspecified) | -1.22 (active)
53 | CCOc1ccc(Cn2c(SCCCCC#N)nc3c2c(=O)n(C)c(=O)n3C)cc1OCC | 10.1 (active)
54 | O=C(O)C1CC(=O)N(Cc2cccnc2)C1 (stereo unspecified) | -0.0843
55 | CN(C)Cc1c(C#N)c2ccccc2n1C | -1.12
56 | COc1ccc(OC)c2[nH]c(=O)c(CCNC(=O)C(C)(C)C)cc12 | -0.197
57 | COc1cccc(-n2cc3c(c2-c2ccccc2)c(=O)n(C)c(=O)n3C)c1 | 0.281
58 | COc1ccc(S(=O)(=O)N2CCC(C(=O)N3CCOCC3)CC2)cc1OC | 1.55
59 | CCOC(=O)C1CCCN(C(=O)CN(c2ccc(OC)cc2)S(=O)(=O)c2c(C)noc2C)C1 (stereo unspecified) | 0.03
60 | CCOc1ccc(NC(=O)Nc2cc(C)on2)cc1 | -0.142
61 | O=C(O)Cc1ccc(NC(=O)c2cccs2)cc1 | -1.14
62 | COc1ccc(S(=O)(=O)N2CCOCC2)cc1C(=O)Nc1nc2ccccc2s1 | -0.687
63 | CCCN1CCN(CCCNC(=O)CN2C(=O)COc3ccccc32)CC1 | -0.525
64 | CCOc1ccc(N2C(=O)CC(N(O)c3ccccc3)C2=O)cc1 (stereo unspecified) | 0.305
65 | COc1ccc(NS(=O)(=O)c2ccc(NC(C)=O)cc2)cc1OC | -0.458
66 | CCOc1ccccc1N(CC(=O)Nc1ccccc1C(=O)OC)S(C)(=O)=O | 0.461
67 | CCOc1cccc(C(=O)Nc2cccnc2)c1 | 0.108
68 | COc1ccc(-c2cc(C(F)(F)F)n3nc(C(=O)N4CCOCC4)c(Cl)c3n2)cc1 | -1.29
69 | CCC(C)n1[nH]c(=O)cc1N (stereo unspecified) | -0.0177
70 | O=P(O)(CN1CCCCC1)CN1CCCCC1 | -0.0507
71 | COc1ccc(C2CC(c3ccc(C)cc3)Nc3ncnn32)cc1 (stereo unspecified) | 0.317
72 | Cc1ccc(C)n1C(Cc1ccccc1)C(=O)O (stereo unspecified) | 1.32

Row | SMILES | B-score
73 | NC(=O)C1CC=CCC1C(=O)OCC(Cl)=C(Cl)Cl (stereo unspecified) | -0.419
74 | COc1ccc(-c2cc(C(F)(F)F)nc(S(C)(=O)=O)n2)cc1OC | 6.58 (active)
75 | CCOc1ccccc1NC(=O)C1CCC(CNc2c(N3CCOCC3)c(=O)c2=O)CC1 (stereo unspecified) | -0.266
76 | CCn1c(Cc2ccccc2)nnc1SCC(=O)Nc1ccccc1 | -0.326
77 | Cc1cc(C(F)(F)F)nn1-c1nc(-c2ccco2)cc(C(F)(F)F)n1 | 9.17 (active)
78 | COc1ccc(CCNC(=O)CCn2c(=O)oc3ccccc32)cc1OC | 6.86 (active)
79 | Cn1c(Cc2csc(N)n2)nnc1SC/C=C/c1ccccc1 | 0.477
80 | CCCc1[nH]nc2c1C(c1ccc(OC)c(Cn3nc(C)c(Br)c3C)c1)C(C#N)=C(N)O2 (stereo unspecified) | 0.961
81 | Cc1nnc(SCC(=O)NCc2ccccc2)s1 | 0.474
82 | CCOc1cc(-c2noc(CCC(=O)N3CCOCC3)n2)ccc1OC | 13.7 (active)
83 | CCOC(=O)C1Cn2c(nc3c(c2=O)C(C)(CC)Cc2ccccc2-3)S1 (stereo unspecified) | -0.309
84 | Cc1ccccc1NC(=O)c1cnn(-c2ccccc2)c1NC(=O)c1ccco1 | -0.921
85 | CC1CCC(NC(=O)c2ccc(N3CCCC3=O)cc2)CC1 (stereo unspecified) | -0.328
86 | CCCN(CCC)C(=O)C1c2ccccc2Oc2ccccc21 | 0.123
87 | CN(CCc1ccccn1)S(=O)(=O)c1ccc2c3c(cccc13)C(=O)N2 | 0.281
88 | COc1ccc(-c2nc(CS(=O)CC(=O)NCc3ccccn3)c(C)o2)cc1 (stereo unspecified) | -1.3
89 | Cn1c(-c2ccc(C(=O)c3ccccc3)s2)nc2ccccc21 | -0.58
90 | COc1ccccc1NC(=O)CSc1nnc(Cc2cccn2C)n1-c1ccc(F)cc1 | -0.801
91 | CCc1ccc2oc(-c3ccc(N)cc3)nc2c1 | -5.51 (active)
92 | O=C(CCN1C(=O)COc2ccccc21)NCCCN1CCN(c2ccc(F)cc2)CC1 | -2.68 (active)
93 | O=P(c1cccs1)(c1cccs1)c1cccs1 | -0.658
94 | c1ccc(-c2cc(-c3nnc4sc(-c5ccccn5)nn34)[nH]n2)cc1 | -0.359
95 | Cc1nnc2sc(-c3ccco3)nn12 | 0.854
96 | COc1ccc(/C(O)=C2/C(=O)C(=O)N(CCCN(C)C)C2c2ccccc2)cc1OC (stereo unspecified) | -0.187
